Bioassay records as filed in PubChem.
The list is not random: actives were taken first. Their share in the collection is about 0.86%.
TAR Tat displ – HIV-1 TAR-Tat binding disruption; HIV-1 TAR RNA, Tat peptide displacement FRET; stronger effect = higher value; z-score (no concentration beside the values); actives 0.6% (n = 100,000); AID 1259389; active means z-score of 3 or more in at least 2 runs
CDC25B-CDK2 inh – human CDC25B-CDK2/CyclinA binding inhibition. P30305+P24941. HTRF CDC25B-CDK2/CyclinA binding, anti-His/anti-Flag; stronger effect = higher value. z-score (concentration not given with the values). actives 0.72% (n = 94,000). AID 1259370; in the data active means z-score above about 3.2
* hit, by the source's call.

Cn1c(=O)[nH]c(=O)c2c1ncn2CCCN was read as CDC25B-CDK2 inh -1.5.
Cc1cc(-c2ccc(C)c(S(=O)(=O)NCCCN3CCCC(C)C3)c2)on1 (stereo not given) was read as TAR Tat displ 0.58.
COc1ccc(Br)cc1CNC(=O)Cn1nc(C)n2c(cc3occc32)c1=O was read as TAR Tat displ 1.1 and CDC25B-CDK2 inh 12*.
CC1=NN(c2nc(-c3ccc(Cl)cc3)cs2)C(=O)/C1=C\c1ccc2c(c1)OCO2 was read as CDC25B-CDK2 inh 6.9*.
Screening N#CC1=C2SCN(CCc3ccccc3)CN2C(=O)CC1c1ccc(F)cc1 (stereo not given) returned TAR Tat displ 1.1 and CDC25B-CDK2 inh -0.26.
Screening CCc1ccc(N2CSC3=C(C#N)C(c4cccc(F)c4)CC(=O)N3C2)cc1 (stereo not given) returned TAR Tat displ 0.58 and CDC25B-CDK2 inh 5.2*.
`CC(C)(C)c1ccc(N/C=C(\C#N)C(=O)c2ccsc2)cc1` gave CDC25B-CDK2 inh 13*.
Screening COC(=O)c1sc2ccccc2c1Cl returned TAR Tat displ 1.9 and CDC25B-CDK2 inh 1.3.
Cc1ccc(-c2[nH]nc3nc(-c4ccc(O)c(O)c4)cc(C(=O)O)c23)cc1 was read as TAR Tat displ 20* and CDC25B-CDK2 inh -0.27.
For CN(C)c1ccc(C2Nc3ccccc3NC3=C2C(=O)CC(c2cccs2)C3)cc1 (stereo not given) the results were TAR Tat displ 0.13 and CDC25B-CDK2 inh 7.4*.
For CC(C)Nc1cc(N2CCCCC2)c2noc3c2c1C(=O)c1ccccc1-3 the results were TAR Tat displ 0.79 and CDC25B-CDK2 inh -1.2.
CCCNC(=O)Cn1c2cc(OC)c(OC)cc2c2nc(=O)cc(C)n21 was read as TAR Tat displ -1.7 and CDC25B-CDK2 inh -0.96.
Screening O/N=C1/CCCc2nonc21 returned CDC25B-CDK2 inh -1.7.
Screening CCC(C(=O)NCc1cccs1)n1nc(C)c2sc3ccccc3c2c1=O (stereo not given) returned TAR Tat displ 4* and CDC25B-CDK2 inh -2.7.
Screening CSc1cccc(NC(=O)C2CC3CSCN3C23C(=O)N(C)c2ccccc23)c1 (stereo not given) returned TAR Tat displ 1.1.
For CN1CCc2cc(O)c(O)cc2C1Cc1ccc(O)c(O)c1 (stereo not given) the results were TAR Tat displ 38*.
Cc1cc2c3c([nH]c2cc1S(=O)(=O)NCCC1=CCCCC1)CC(C)(C)CC3=O was read as TAR Tat displ -0.86.
Screening O=C(NC1CC1)c1ccc(NC(=O)c2nsc3ccccc23)cc1 returned TAR Tat displ 2.2 and CDC25B-CDK2 inh -3.1.
For COc1ccc(CCn2c(C)c3c(C)nn4cc(C)cc4c3c2C)cc1OC the results were TAR Tat displ 15* and CDC25B-CDK2 inh 3.5.
Screening COC(=O)c1ccc(C2NC(=O)c3[nH]nc(-c4ccc(C)cc4)c32)cc1 (stereo not given) returned TAR Tat displ 1.4.
C=CC1=C(C(=O)O)N2C(=O)[C@@H](NC(=O)C(=NOCC(=O)O)c3csc(N)n3)[C@H]2SC1 was read as TAR Tat displ 26*.
`Cc1sc2ncn(CC(=O)N3CCOCC3)c(=O)c2c1S(=O)(=O)N1CCOCC1` gave TAR Tat displ 2.3 and CDC25B-CDK2 inh -1.5.
For COc1ccc(-c2ccc3c(n2)sc2c(O)cc(=O)[nH]c23)cc1OC the results were TAR Tat displ 5.1 and CDC25B-CDK2 inh -0.51.
For O=C(NCCCSCc1ccc(F)cc1)c1ccc(Cl)cc1 the results were CDC25B-CDK2 inh -0.43.
O=C(Nc1ccccc1)C1=C(N2CCCC2)c2ccccc2S1(=O)=O was read as TAR Tat displ 0.86.
Screening Cc1cccc(OCc2cc(=O)n3nc(-c4ccco4)sc3n2)c1C returned TAR Tat displ 35* and CDC25B-CDK2 inh -0.31.
COc1ccc(C2CC(=O)N3CN(c4ccccc4OC)CSC3=C2C#N)cc1 (stereo not given) was read as TAR Tat displ -2.1 and CDC25B-CDK2 inh 4.3*.
COc1ccc(-c2nnc3[nH]c(=O)n(C)c(=O)c3n2)cc1OC was read as TAR Tat displ 8.2* and CDC25B-CDK2 inh -2.7.
Screening CC(=O)c1cc(-c2ccccc2)sc1C returned CDC25B-CDK2 inh -1.6.
`NNc1nc2ccccc2[nH]c1=S` gave CDC25B-CDK2 inh 5.5*.
Cc1c(C(=O)N2CCN(c3ccccc3)CC2)sc2ncnc(N3CCN(c4ccccn4)CC3)c12 was read as TAR Tat displ 1.2 and CDC25B-CDK2 inh -1.7.
`Cc1nn(C(C)C(=O)NCCc2c[nH]c3ccccc23)c(=O)c2c1sc1ccccc12` (stereo not given) gave TAR Tat displ 2.5 and CDC25B-CDK2 inh -1.7.
CC(=O)N1CCCc2cc(S(=O)(=O)N3CCCC(C(=O)NC4CCCC4)C3)ccc21 (stereo not given) was read as TAR Tat displ 0.15.
CCCNC(=O)c1cc(CCC)on1 was read as TAR Tat displ 0.42 and CDC25B-CDK2 inh -0.34.
For CCOC(=O)c1sc(NC(=O)C(CC)Sc2nnc3c4ccccc4n(CC)c3n2)nc1C (stereo not given) the results were TAR Tat displ 0.92 and CDC25B-CDK2 inh -1.8.
For O=C(CSc1nc2ccc(NC(=O)c3ccco3)cc2s1)Nc1nccs1 the results were TAR Tat displ 0.7 and CDC25B-CDK2 inh 0.57.
`CC(=O)Nc1c2n(c3ccc(F)cc13)CC(C)(C(=O)NC1CCCC1)N(Cc1ccccn1)C2=O` (stereo not given) gave TAR Tat displ 0.16.
For CCOC(=O)CC(=O)CSc1nc(C)c2ccc(C)cc2n1 the results were TAR Tat displ -7.6 and CDC25B-CDK2 inh -1.8.
`Nc1ccc(-c2nc3ccc(N)cc3[nH]2)cc1` gave CDC25B-CDK2 inh -1.5.
`COc1ccc(-n2c(C)cc(CNC(=O)NC(C)C)c2C)cc1` gave TAR Tat displ -0.17.
`CC1(C)CC(=O)C2=C(C1)Nc1nc(SCc3ccccc3Cl)[nH]c(=O)c1C2c1cccnc1` (stereo not given) gave CDC25B-CDK2 inh -0.69.
For C=CCSc1nc2c(c(=O)[nH]1)C(c1ccc(O)c(O)c1)CC(=O)N2 (stereo not given) the results were TAR Tat displ 19* and CDC25B-CDK2 inh 16*.
Cc1ccc(C(=O)c2cnc3cc4c(cc3c2N2CCC(C(N)=O)CC2)OCCO4)cc1C was read as TAR Tat displ 5.5 and CDC25B-CDK2 inh -1.6.
`CCNC(=O)c1cnc2sc(N3CCCC3)nn2c1=O` gave TAR Tat displ 0.32.
Screening Cc1ccc(Sc2ncccc2NC(=O)Cc2ccccc2)cc1 returned CDC25B-CDK2 inh -0.32.
Cc1cc(-n2nnc3ccccc32)nc(C)n1 was read as TAR Tat displ 14* and CDC25B-CDK2 inh -1.2.
Screening COc1ccccc1/C=C/c1nn2c(Cc3ccccc3)nnc2s1 returned TAR Tat displ 2.5 and CDC25B-CDK2 inh 0.3.
`CC(C)NS(=O)(=O)c1ccc(CN2C(=O)c3cccnc3C2=O)s1` gave TAR Tat displ 1.8.
Screening C=CC1=C(C(=O)O)N2C(=O)[C@@H](NC(=O)/C(=N\O)c3csc(N)n3)[C@H]2SC1 (stereo in doubt) returned TAR Tat displ -0.39.
Screening COc1ccc2ccccc2c1C1CC(=O)N2CN(C3CCCCC3)CSC2=C1C#N (stereo not given) returned TAR Tat displ -1.6 and CDC25B-CDK2 inh 6.1*.
N[C@H](C(=O)O)[C@H]1C[C@@H]1C(=O)O was read as CDC25B-CDK2 inh 7.7*.
